Over roughly 33,000 sequences, “E-score (-0.5 to 0.5)” has its median near -0.056; the highest 2% begin near 0.38. The entries come from a sample that favours the highest values as a whole.
Target: Stb4 (UniProt P50104)
Experiment: PBM E-score (8-mer binding enrichment) (E-score (-0.5 to 0.5)); higher = stronger / more preferred TF binding
Conditions: protein concentration: 200 nM; construct: GST-DNA-binding domain
Procedure: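 Universal 'all 10-mer' protein binding microarrays (Agilent AMADID 015681) probed with GST-tagged S. cerevisiae TFs (full-length or DBD) made by in vitro transcription/translation (PURExpress), about 100-200 nM. Bound TF was detected with fluorescent anti-GST. Each ungapped 8-mer (which stands for itself and its reverse complement) is scored by the PBM enrichment score (E-score), a modified Wilcoxon-Mann-Whitney statistic from -0.5 to +0.5, computed with the Universal PBM Analysis Suite. Scale: above 0.35 generally sequence-specific binding.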

Sequence of UniProt P50104 (P50104 whole entry): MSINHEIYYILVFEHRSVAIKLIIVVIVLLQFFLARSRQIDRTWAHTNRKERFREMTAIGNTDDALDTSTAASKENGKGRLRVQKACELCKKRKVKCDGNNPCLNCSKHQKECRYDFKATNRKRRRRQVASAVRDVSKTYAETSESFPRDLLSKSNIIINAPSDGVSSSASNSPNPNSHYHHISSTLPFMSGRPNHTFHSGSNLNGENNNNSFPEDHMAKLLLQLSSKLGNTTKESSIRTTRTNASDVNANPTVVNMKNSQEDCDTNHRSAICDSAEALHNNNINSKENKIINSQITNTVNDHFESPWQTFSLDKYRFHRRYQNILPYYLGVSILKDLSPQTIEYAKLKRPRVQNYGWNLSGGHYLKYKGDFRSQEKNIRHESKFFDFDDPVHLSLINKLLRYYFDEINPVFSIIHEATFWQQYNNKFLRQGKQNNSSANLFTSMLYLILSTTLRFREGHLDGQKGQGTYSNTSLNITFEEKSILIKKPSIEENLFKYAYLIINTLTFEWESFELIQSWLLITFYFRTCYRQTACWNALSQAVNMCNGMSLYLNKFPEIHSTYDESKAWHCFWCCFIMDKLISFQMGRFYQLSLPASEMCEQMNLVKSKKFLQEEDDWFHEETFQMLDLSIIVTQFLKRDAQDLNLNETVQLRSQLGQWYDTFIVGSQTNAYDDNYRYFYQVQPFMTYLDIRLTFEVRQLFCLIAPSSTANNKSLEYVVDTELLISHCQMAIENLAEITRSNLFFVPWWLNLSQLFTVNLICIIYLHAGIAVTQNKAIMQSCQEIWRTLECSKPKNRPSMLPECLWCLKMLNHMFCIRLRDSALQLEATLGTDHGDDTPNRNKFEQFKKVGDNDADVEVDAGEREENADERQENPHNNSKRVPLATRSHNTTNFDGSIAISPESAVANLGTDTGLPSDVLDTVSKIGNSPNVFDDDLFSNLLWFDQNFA

| Sequence | PBM E-score |
| --- | --- |
| CGGAACAG | 0.427 |
| ACTATCGG | 0.236 |
| CTGGAAAA | -0.00258 |
| ATTCGGAG | 0.324 |
| CGCCCGAA | 0.293 |
| TATAGACA | -0.192 |
| CAGAAAGC | -0.131 |
| TGCCGGAA | 0.419 |
| TCGGAAAA | 0.451 |
| CCCCCGAA | 0.297 |
| CAGATAGC | -0.0171 |
| CCTTCCGC | 0.306 |
| ATCGGGCA | 0.125 |
| AACTCGGA | 0.426 |
| GCTTGCGA | -0.104 |
| GCCTAGAC | -0.139 |
| CTCAGATA | -0.00864 |
| CTACTTGC | 0.104 |
| ATCCGGTA | 0.322 |
| AAACCGAA | 0.259 |
| TATTCCGA | 0.462 |
| CTCGGTAA | 0.431 |

| Sequence | PBM E-score |
| --- | --- |
| AAGTCGGA | 0.372 |
| CCGTCGTA | -0.0259 |
| TCCTCCAA | -0.181 |
| CTATCCAA | -0.268 |
| GTCGAACA | -0.044 |
| CTTTGAGC | -0.151 |
| ATGACCCA | -0.283 |
| AGAGACCC | -0.0488 |
| CCCGAGAG | 0.385 |
| AGTTTCCA | -0.103 |
| CCCGAAGA | 0.403 |
| AATCGGGC | 0.159 |
| AAGCAAAC | -0.0582 |
| CGGGTAAG | 0.336 |
| GATTTTAC | 0.0329 |
| ACAAGAAC | 0.101 |
| GGTGCCGA | 0.402 |
| ATCCGAAG | 0.48 |
| ACTCTGAC | -0.0524 |
| GTATTATA | 0.0782 |
| CGATCCTA | -0.0737 |
| ACCCAATG | -0.174 |

| Sequence | PBM E-score |
| --- | --- |
| ACATCCGC | 0.382 |
| CCGAGACG | 0.41 |
| TCGAGAAA | -0.141 |
| CCGGATCG | 0.413 |
| ACTCCAAC | -0.11 |
| CCGAATCA | 0.361 |
| GGAGCGGA | 0.26 |
| GATCGGTA | 0.407 |
| CAATCCGA | 0.403 |
| AGGATATA | -0.0497 |
| ACGAAGTA | -0.0487 |
| CCCCGAAC | 0.338 |
| ATATCGGG | 0.306 |
| GGGACCGA | 0.265 |
| ACGCCGAA | 0.317 |
| ACCCGATC | 0.333 |
| CGTTGGAG | -0.232 |
| AGCACAGA | -0.121 |
| TCCCGACA | 0.355 |
| CGATTTGA | -0.0548 |
| CAAATCTA | -0.211 |
| AGGAACAG | -0.243 |

| Sequence | PBM E-score |
| --- | --- |
| GTTCCAAA | -0.0427 |
| CGCAAGAA | 0.0756 |
| TCTCCGCA | 0.147 |
| AAGGCTAG | -0.127 |
| CAAGAAAG | -0.0821 |
| GAAGGCGA | -0.051 |
| AGATTCCG | 0.389 |
| CACACTGG | -0.18 |
| GATCCGGC | 0.396 |
| AGGAATTA | 0.0103 |
| CATCCGCA | 0.314 |
| AATGATTG | -0.164 |
| GAATGGTC | 0.0599 |
| AGTAGATA | -0.0337 |
| CTTCTGTC | -0.158 |
| CCTCGGCC | 0.313 |
| AGGGTAGA | -0.166 |
| ACTTGGTA | -0.265 |
| ACTAGGGG | -0.0854 |
| GACTAGCA | -0.114 |
| TAGTAACA | -0.0586 |
| CGGATCTA | 0.391 |

| Sequence | PBM E-score |
| --- | --- |
| GAATCCTA | 0.00817 |
| AAAGTCGC | 0.0621 |
| ACCGAGAT | 0.407 |
| CACTCGGC | 0.402 |
| CTCCGGAA | 0.391 |
| ATATCCTA | -0.0944 |
| CACGAACC | -0.198 |
| ACACTGCG | 0.00398 |
| GGAGCCCA | -0.203 |
| TAATCCCA | -0.0875 |
| AGGCCTCG | 0.221 |
| GAGTCGCA | -0.21 |
| CCTATTGC | -0.0913 |
| CAATGCCA | -0.241 |
| CTCTCGAA | -0.356 |
| ACGGCCCG | 0.284 |
| CGACATTA | 0.187 |
| GCTCATCC | 0.127 |
| ATCCGGTC | 0.302 |
| CGGATCCA | 0.36 |
| GCCGAGGC | 0.436 |
| CAGACGAA | 0.0157 |
